Drawing on PubChem BioAssay (Tox21), this text covers Potency for 40 molecules.

Each structure is given as a SMILES string. “And” between values parts separate entries of the source, which are not always exact repeats. Equal values may be shown once. Results filed as inconclusive are left out. Where a call stands in place of a potency, no number is given. More than one record can exist for a structure, and the calls need not agree. The source made the active and inactive calls. Calls come from the whole dose curve; as a rule, active = well fitted cell-killing curve with a large enough effect in the repeat runs; inconclusive = weak or mixed curves, or effect the other way; inactive = no such curve, though single readings can be large or run the other way.
Potency is the fitted concentration of half-maximal effect.

The test can be described thus: qHTS assay for small molecule activators of the heat shock response signaling pathway - cell viability counter screen (AID 743209). Note: nearly all actives have a fitted effect of over 50% in size. The settings on record: HSE-bla HeLa viability, CellTiter-Glo luminescence, 5 h; series mostly up to 62.6 µM. The text has this:
U.S. Tox21 Program National Center for Advancing Translational Sciences [NCATS] NIH Chemical Genomics Center [NCGC] U.S. Environmental Protection Agency [EPA] National Institutes of Environmental Health Sciences [NIEHS] National Toxicology Program [NTP] U.S. Food and Drug Administration [FDA] Tox21 Assay Overview: Various chemicals, environmental and physiological stress conditions may lead to the activation of heat shock response/ unfolded protein response (HSR/UPR). There are three heat shock transcription factors (HSFs) (HSF-1, -2, and -4) mediating transcriptional regulation of the human HSR. To identify the compounds that activate HSR signaling, HSE-bla HeLa cell line (Invitrogen, Carlsbad, CA, USA) containing a beta-lactamase reporter gene under the control of the heat shock response elements was used to screen Tox21 10K compound library. The cytotoxicity of the Tox21 compound library against the HSE-bla HeLa cell line was tested in parallel by measuring the cell viability using CellTiter-Glo assay (Promega, Madison, WI) in the same wells.
Tox21 Assay Protocol Summary: The CellSensor HSE-bla HeLa cells (Invitrogen, Carlsbad, CA, USA) were dispensed at 1500 cells/6uL/well into 1536-well black wall/clear bottom plates using a Multidrop combi (Thermo Fisher Scientific, Waltham, MA) dispenser. After the assay plates were incubated at 37 C and 5% CO2 overnight, 23 nL of compounds dissolved in DMSO, positive controls or DMSO only was transferred to the assay plate by a Pintool station (Kalypsys, San Diego, CA). The plates were incubated at 37 C for 5 h. After 1 uL of LiveBLAzerTM B/G FRET substrate was added using a Flying Reagent Dispenser (FRD, Beckman Coulter, Indianapolis, IN, USA), the plates were incubated at room temperature for 2.5 h, and fluorescence intensity was measured by an Envision plate reader (PerkinElmer, Shelton, CT). For cell viability readout that measures cytotoxicity, 3 ul/well of CellTiter-Glo reagent was added into the assay plates using a FRD. After 30 min incubation at room temperature, the luminescence intensity in the plates was measured using a ViewLux (PerkinElmer) plate reader.
In general terms: Quantitative high-throughput screening tests each substance at several concentrations.
As to `CCCCCC[n+]1ccccc1`, the Potency entry was “inactive”.
For `O=c1[nH]c(=O)n(Cl)c(=O)n1Cl`, the Potency result was “inactive”.
Turning to `CCCCn1cc[n+](C)c1`, the Potency result was “inactive”.
On to `CC[N+]1(C)CCCC1`, for which the Potency result was “inactive”.
As to `O=C(O)COc1ccc(Cl)cc1Cl`, the Potency result is “inactive”.
As to `O=[N+]([O-])O`, the Potency entry was “inactive”.
To `CCCC[N+]1(C)CCCCC1` belongs “inactive”.
On to `CC(=O)O`, for which the Potency result is “inactive”.
In the case of `Nc1ccc(Cl)cc1`, the Potency result is “inactive”.
`C[C@]12CCC(=O)C=C1CC[C@@H]1[C@@H]2CC[C@]2(C)C(=O)CC[C@@H]12`: the Potency result is “inactive”.
For the molecule `Nc1ccc(-c2ccc(N)c(Cl)c2)cc1Cl`, the Potency entry was “inactive”.
Regarding `CCCCCCCCCCCCOS(=O)(=O)O`, the Potency entry is “inactive”.
Consider `CC(Cl)(Cl)C(=O)O`, for which the Potency result was “inactive”.
Take `CCOP(=S)(OCC)Oc1ccc2c(C)c(Cl)c(=O)oc2c1`: the Potency result was “inactive”.
Take `CCCC[n+]1ccccc1`: the Potency entry was “inactive”.
`CCCC[N+]1(C)CCCC1`: the Potency result was “inactive”.
Regarding `CCCCCCCCn1cc[n+](C)c1`, the Potency result is “inactive”.
For `Cc1cc(Cl)ccc1OCC(=O)O`, the Potency entry is “inactive”.
Take `Oc1cccc2cccnc12`: the Potency was 876 nM (active) and inactive and 710 nM (active).
As to `Oc1ccccc1-c1ccccc1`, the Potency entry is “inactive”.
Turning to `C[N+](C)(C)Cc1ccccc1`, the Potency result is “inactive”.
Consider `O=C(O)C(Cl)(Cl)Cl`, for which the Potency result was “inactive”.
For `O=[N+]([O-])c1ccccc1O`, the Potency entry was “inactive”.
As to `COc1ccc(N)cc1`, the Potency entry is “inactive”.
For the molecule `CCC[N+]1(C)CCCCC1`, the Potency result is “inactive”.
The figure for `CCCC[n+]1ccc(C)cc1` is 54.7 µM (active) and inactive.
Take `CCCn1cc[n+](C)c1`: the Potency result was “inactive”.
The entry for `COCC(=O)N(c1c(C)cccc1C)C(C)C(=O)OC` (stereo not given) is “inactive”; for `O=C(O)c1nc(Cl)ccc1Cl` it is “inactive”; for `Cc1cc(Cl)ccc1N` it is “inactive”.
With `CC(=O)[O][Hg][c]1ccccc1`, the Potency was 1.22 µM (active) and 1.1 µM (active) and 2.11 µM (active).
With `CCCCCCCCCCCCCC[P+](CCCCCC)(CCCCCC)CCCCCC`, the Potency was 6.19 µM (active) and 7.82 µM (active).
As to `CCCC[n+]1ccccc1C`, the Potency entry was “inactive”.
As for `CCn1cc[n+](C)c1C`, the Potency result was “inactive”.
Regarding `Nc1ccccc1`, the Potency entry was “inactive”.
To `CCNc1nc(Cl)nc(NCC)n1` belongs “inactive”.
For `C1CCC(NC2CCCCC2)CC1`, the Potency entry is “inactive”.
To `O=C(O)CC(O)(CC(=O)O)C(=O)O` belongs “inactive”.
The entry for `CC[n+]1ccccc1` is “inactive”.
To `O=C(O)CCl` belongs “inactive”.
